Measurements published in publication PMC7862700, “An all-to-all approach to the identification of sequence-specific readers for epigenetic DNA modifications on cytosine”.

Legend:
Assay in all cases: DAPPL (digital affinity profiling via proximity ligation, sequencing); 10 mM Tris-HCl pH 7.5, 50 mM NaCl, 1 mM DTT, 4% glycerol, room temperature, 30 min; GST-TFs on glutathione beads, 16-mer random dsDNA library, 0.1% formaldehyde crosslink after washing; high values mean tight binding
[1] = biological target: T1, FLI1 (Homo sapiens, UniProt Q01543 1-452); settings: protein: recombinant; tags: N-terminal GST; dsDNA, one strand shown
T1 sequence: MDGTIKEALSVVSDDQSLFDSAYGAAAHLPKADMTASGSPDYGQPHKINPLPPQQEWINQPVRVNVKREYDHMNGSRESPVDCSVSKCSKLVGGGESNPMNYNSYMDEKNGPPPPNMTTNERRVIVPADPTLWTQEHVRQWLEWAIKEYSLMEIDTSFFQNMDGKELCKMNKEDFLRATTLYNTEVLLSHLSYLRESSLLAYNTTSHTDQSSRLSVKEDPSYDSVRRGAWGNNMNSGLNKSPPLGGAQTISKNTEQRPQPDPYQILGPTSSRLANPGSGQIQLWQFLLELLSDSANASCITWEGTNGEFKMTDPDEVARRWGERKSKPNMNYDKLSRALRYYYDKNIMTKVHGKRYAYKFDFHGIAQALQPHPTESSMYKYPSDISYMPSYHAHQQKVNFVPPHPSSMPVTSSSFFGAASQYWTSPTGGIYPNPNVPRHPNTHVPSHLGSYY
Outline: (§1)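 Human transcription factors carrying a GST fusion were produced in yeast, bound to glutathione beads, tagged with DNA barcodes and pooled together with a tag-only sample. Each pool was held with 200 nmole of a random double-stranded 16-mer DNA library in Tris/NaCl/DTT/glycerol buffer for 30 min at room temperature, then washed, crosslinked in 0.1% formaldehyde, proximity-ligated with BsaI/T4 ligase (1 h, 37 °C), PCR-amplified and sequenced on an Illumina NextSeq500. Binding signal is the read frequency of each hexamer for a given factor divided by its frequency in the tag-only sample.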

[2] = biological target: T2, ELK1 (Homo sapiens, UniProt P19419 1-428); settings: protein: recombinant; tags: N-terminal GST; dsDNA, one strand shown
T2 sequence: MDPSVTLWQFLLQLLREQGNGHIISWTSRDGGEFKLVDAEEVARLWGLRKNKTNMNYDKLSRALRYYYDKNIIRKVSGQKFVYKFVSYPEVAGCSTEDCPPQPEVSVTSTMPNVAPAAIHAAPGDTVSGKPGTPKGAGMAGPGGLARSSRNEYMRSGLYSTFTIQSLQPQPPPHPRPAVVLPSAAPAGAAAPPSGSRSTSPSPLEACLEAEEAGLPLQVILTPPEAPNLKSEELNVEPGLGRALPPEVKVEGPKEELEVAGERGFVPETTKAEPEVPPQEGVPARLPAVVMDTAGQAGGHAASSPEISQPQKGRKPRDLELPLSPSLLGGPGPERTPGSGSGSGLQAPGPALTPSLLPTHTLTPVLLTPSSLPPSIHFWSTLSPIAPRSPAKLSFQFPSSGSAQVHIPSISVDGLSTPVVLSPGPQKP
Outline: as §1

[3] = biological target: T3, GABPA (Homo sapiens, UniProt Q06546 1-454); settings: protein: recombinant; tags: N-terminal GST; dsDNA, one strand shown
T3 sequence: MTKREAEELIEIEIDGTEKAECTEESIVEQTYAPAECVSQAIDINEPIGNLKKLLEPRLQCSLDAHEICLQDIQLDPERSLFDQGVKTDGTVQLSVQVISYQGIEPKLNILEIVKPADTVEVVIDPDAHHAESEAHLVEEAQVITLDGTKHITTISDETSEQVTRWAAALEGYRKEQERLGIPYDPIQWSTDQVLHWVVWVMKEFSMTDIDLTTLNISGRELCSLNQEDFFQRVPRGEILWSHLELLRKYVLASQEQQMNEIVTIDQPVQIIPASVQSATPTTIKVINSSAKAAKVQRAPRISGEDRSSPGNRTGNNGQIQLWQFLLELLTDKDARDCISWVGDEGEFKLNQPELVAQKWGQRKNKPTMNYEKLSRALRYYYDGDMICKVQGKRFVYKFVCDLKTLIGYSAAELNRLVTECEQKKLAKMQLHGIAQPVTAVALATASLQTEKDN
Outline: as §1

[4] = biological target: T4, ERG (Homo sapiens, UniProt P11308 1-479); settings: protein: recombinant; tags: N-terminal GST; dsDNA, one strand shown
T4 sequence: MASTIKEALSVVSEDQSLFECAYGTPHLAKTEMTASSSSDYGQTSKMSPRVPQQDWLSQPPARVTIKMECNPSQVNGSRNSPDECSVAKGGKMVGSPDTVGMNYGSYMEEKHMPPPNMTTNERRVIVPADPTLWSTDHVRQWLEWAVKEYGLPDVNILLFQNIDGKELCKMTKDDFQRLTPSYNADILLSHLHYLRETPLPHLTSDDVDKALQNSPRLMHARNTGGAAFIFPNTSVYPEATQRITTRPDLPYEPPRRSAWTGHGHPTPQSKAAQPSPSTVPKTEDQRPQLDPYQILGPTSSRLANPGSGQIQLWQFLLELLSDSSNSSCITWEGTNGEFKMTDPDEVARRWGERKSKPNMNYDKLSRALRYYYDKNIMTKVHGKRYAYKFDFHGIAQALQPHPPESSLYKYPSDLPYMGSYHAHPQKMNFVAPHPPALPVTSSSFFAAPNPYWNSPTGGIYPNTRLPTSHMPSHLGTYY
Outline: as §1

[5] = biological target: ELF1 (Homo sapiens, UniProt P32519 1-619); settings: protein: recombinant; tags: N-terminal GST; dsDNA, one strand shown
Sequence of ELF1 (P32519 whole entry): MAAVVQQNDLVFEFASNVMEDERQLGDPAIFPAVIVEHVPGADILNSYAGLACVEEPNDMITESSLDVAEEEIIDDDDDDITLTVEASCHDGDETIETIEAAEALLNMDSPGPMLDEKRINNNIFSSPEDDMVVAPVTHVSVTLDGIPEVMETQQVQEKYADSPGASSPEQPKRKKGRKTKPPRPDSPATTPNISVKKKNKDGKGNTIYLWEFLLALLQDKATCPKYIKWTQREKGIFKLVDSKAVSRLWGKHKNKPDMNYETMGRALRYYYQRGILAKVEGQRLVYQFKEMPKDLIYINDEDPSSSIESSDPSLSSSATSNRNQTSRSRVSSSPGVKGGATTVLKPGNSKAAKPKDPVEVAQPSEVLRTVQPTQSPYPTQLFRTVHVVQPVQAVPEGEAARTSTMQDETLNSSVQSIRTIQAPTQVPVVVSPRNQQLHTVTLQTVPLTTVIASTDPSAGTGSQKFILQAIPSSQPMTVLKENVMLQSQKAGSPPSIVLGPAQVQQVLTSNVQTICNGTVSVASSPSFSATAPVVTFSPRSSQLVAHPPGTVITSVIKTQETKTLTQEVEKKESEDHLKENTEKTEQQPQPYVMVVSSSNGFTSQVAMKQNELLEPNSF
Outline: as §1

[6] = biological target: T5, EHF (Homo sapiens, UniProt Q9NZC4 1-300); settings: protein: recombinant; tags: N-terminal GST; dsDNA, one strand shown
T5 sequence: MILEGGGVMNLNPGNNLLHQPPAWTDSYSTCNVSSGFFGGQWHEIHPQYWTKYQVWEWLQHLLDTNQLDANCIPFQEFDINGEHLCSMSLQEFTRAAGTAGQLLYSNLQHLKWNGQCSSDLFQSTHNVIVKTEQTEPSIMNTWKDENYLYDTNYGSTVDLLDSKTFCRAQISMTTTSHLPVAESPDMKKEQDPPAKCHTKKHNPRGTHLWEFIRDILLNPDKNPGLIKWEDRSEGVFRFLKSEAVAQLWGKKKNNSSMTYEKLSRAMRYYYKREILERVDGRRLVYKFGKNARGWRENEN
Outline: as §1

[7] = biological target: SPI1 (Homo sapiens, UniProt P17947 1-270); settings: protein: recombinant; tags: N-terminal GST; dsDNA, one strand shown
Outline: as §1

[8] = biological target: SPIB (Homo sapiens, UniProt Q01892 1-262); settings: protein: recombinant; tags: N-terminal GST; dsDNA, one strand shown
Sequence of SPIB (Q01892 whole entry): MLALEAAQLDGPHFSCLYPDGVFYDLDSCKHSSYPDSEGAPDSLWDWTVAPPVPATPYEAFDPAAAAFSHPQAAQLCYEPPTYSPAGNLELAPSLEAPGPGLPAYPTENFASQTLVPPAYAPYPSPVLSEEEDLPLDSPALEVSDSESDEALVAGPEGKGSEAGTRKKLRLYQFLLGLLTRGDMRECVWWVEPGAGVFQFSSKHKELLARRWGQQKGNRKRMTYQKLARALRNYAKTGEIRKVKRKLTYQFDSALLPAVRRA
Outline: as §1

[9] = biological target: T6, ELK3 (Homo sapiens, UniProt P41970 1-407); settings: protein: recombinant; tags: N-terminal GST; dsDNA, one strand shown
T6 sequence: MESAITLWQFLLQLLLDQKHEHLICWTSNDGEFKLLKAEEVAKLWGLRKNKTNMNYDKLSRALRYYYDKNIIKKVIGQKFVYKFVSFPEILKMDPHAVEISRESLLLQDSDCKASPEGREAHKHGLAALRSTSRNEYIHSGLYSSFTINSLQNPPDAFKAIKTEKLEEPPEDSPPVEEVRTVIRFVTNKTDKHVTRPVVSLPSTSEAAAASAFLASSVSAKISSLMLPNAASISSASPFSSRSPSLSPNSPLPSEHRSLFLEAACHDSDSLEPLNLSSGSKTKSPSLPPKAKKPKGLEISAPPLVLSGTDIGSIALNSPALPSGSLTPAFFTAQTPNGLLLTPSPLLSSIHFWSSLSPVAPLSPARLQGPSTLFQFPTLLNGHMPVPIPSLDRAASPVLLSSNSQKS
Outline: as §1

[10] = biological target: T7, FEV (Homo sapiens, UniProt Q99581 1-238); settings: protein: recombinant; tags: N-terminal GST; dsDNA, one strand shown
T7 sequence: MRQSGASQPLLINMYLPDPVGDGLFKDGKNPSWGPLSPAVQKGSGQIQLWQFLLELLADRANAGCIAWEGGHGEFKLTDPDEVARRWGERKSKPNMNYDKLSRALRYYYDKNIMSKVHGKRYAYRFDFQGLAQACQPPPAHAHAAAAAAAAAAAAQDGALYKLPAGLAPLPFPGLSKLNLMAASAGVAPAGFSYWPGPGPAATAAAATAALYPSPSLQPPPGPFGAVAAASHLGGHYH
Outline: as §1

[11] = biological target: ETV5 (Homo sapiens, UniProt P41161 1-510); settings: protein: recombinant; tags: N-terminal GST; dsDNA, one strand shown
Sequence of ETV5 (P41161 whole entry): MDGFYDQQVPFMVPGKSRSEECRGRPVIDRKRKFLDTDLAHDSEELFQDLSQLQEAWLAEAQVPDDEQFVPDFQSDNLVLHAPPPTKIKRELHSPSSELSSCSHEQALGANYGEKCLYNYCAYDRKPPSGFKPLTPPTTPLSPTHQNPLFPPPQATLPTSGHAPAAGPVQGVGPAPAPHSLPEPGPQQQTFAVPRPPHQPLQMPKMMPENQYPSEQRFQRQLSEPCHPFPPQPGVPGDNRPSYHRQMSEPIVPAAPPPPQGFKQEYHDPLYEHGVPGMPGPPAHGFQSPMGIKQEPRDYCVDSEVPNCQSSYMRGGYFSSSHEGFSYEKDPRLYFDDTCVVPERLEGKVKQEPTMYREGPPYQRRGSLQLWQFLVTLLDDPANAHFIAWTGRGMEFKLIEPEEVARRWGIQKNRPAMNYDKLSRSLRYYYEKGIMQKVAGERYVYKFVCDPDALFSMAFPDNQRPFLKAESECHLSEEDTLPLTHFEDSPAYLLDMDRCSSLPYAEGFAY
Outline: as §1

[12] = biological target: HSF1 (Homo sapiens, UniProt Q00613 1-529); settings: protein: recombinant; tags: N-terminal GST; chain copies: 3; dsDNA, one strand shown
Sequence of HSF1 (Q00613 whole entry): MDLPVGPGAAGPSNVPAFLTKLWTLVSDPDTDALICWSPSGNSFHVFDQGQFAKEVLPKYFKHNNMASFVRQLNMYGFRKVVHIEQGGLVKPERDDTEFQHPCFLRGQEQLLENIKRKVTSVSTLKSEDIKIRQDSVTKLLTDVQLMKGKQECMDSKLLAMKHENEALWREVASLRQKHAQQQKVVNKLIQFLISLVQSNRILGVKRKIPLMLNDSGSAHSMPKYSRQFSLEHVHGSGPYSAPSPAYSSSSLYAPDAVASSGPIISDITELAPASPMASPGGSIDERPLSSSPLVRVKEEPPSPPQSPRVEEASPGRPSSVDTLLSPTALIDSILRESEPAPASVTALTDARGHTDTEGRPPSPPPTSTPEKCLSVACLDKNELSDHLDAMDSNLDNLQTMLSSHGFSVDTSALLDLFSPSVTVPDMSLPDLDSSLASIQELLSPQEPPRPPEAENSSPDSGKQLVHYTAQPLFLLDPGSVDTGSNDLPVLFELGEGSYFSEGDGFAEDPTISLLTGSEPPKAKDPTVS
Outline: as §1

[13] = biological target: T8, SPIC (Homo sapiens, UniProt Q8N5J4 1-248); settings: protein: recombinant; tags: N-terminal GST; dsDNA, one strand shown
T8 sequence: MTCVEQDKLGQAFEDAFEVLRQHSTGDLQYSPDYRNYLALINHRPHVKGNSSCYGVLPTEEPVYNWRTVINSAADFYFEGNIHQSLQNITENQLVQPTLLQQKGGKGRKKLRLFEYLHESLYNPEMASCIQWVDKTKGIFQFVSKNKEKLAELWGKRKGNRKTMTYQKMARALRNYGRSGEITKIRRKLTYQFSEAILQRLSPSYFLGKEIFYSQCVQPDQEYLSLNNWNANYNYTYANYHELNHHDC
Outline: as §1

[14] = biological target: ELF4 (Homo sapiens, UniProt Q99607 1-663); settings: protein: recombinant; tags: N-terminal GST; dsDNA, one strand shown
Sequence of ELF4 (Q99607 whole entry): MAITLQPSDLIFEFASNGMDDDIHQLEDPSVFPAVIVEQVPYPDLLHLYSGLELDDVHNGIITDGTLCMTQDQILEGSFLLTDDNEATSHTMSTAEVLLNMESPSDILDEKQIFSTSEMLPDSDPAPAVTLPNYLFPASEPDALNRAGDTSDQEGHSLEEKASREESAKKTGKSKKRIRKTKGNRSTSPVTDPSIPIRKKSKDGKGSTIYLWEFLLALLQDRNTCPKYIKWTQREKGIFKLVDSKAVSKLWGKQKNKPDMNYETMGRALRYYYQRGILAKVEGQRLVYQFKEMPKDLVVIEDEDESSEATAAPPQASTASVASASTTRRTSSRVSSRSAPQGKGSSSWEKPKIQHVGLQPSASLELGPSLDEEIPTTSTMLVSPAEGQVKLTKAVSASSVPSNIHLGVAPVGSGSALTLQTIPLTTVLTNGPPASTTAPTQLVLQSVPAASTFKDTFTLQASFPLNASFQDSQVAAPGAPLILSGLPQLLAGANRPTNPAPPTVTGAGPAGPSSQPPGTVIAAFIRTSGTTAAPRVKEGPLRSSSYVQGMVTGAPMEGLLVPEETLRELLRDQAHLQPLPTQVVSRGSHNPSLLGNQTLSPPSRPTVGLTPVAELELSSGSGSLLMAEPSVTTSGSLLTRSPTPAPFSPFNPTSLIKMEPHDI
Outline: as §1

[15] = biological target: T9, ELK4 (Homo sapiens, UniProt P28324-2 1-405); settings: protein: recombinant; tags: N-terminal GST; dsDNA, one strand shown
T9 sequence: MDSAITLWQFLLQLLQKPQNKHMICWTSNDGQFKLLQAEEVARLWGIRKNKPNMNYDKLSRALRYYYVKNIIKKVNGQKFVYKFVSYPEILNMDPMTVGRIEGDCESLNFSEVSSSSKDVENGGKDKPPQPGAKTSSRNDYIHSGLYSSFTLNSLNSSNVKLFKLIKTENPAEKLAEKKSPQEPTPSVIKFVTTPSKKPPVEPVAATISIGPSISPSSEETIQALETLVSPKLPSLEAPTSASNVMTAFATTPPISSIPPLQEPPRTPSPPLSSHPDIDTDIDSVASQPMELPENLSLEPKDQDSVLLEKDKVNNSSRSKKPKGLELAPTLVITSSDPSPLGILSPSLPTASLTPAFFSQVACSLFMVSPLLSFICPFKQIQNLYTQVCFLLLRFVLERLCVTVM
Outline: as §1

[16] = biological target: T10, ETV2 (Homo sapiens, UniProt O00321 1-342); settings: protein: recombinant; tags: N-terminal GST; dsDNA, one strand shown
T10 sequence: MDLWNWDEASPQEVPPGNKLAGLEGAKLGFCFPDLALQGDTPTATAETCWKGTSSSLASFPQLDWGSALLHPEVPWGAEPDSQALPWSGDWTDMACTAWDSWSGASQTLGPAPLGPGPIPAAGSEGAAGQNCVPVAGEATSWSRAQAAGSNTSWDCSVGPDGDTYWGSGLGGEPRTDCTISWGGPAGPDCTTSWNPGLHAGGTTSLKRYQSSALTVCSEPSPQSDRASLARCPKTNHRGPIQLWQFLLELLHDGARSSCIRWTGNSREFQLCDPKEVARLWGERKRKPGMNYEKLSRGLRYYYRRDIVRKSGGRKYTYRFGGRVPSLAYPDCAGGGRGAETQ
Outline: as §1

[17] = biological target: T11, ELF3 (Homo sapiens, UniProt P78545 1-371); settings: protein: recombinant; tags: N-terminal GST; dsDNA, one strand shown
T11 sequence: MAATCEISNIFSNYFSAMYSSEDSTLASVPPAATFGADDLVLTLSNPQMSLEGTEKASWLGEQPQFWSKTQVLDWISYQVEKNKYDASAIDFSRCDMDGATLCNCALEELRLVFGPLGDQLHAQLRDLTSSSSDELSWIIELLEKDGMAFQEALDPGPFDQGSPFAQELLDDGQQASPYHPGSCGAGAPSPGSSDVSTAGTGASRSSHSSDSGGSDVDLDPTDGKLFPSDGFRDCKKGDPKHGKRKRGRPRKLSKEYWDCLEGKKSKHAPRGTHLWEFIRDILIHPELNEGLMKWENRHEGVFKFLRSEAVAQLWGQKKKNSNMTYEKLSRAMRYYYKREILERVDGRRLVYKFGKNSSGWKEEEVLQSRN
Outline: as §1

[18] = biological target: CRX (Homo sapiens, UniProt O43186 1-299); settings: protein: recombinant; tags: N-terminal GST; dsDNA, one strand shown
Sequence of CRX (O43186 whole entry): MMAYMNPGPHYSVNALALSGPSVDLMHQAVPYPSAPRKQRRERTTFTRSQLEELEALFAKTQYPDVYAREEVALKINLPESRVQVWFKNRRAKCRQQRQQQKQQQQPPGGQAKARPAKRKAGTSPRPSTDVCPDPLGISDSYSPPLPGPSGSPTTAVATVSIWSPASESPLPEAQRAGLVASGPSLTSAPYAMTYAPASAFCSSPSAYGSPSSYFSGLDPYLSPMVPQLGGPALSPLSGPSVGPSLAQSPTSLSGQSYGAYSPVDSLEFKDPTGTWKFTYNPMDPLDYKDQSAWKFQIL
Outline: as §1

[19] = biological target: ETV1 (Homo sapiens, UniProt P50549 1-477); settings: protein: recombinant; tags: N-terminal GST; dsDNA, one strand shown
Sequence of ETV1 (P50549 whole entry): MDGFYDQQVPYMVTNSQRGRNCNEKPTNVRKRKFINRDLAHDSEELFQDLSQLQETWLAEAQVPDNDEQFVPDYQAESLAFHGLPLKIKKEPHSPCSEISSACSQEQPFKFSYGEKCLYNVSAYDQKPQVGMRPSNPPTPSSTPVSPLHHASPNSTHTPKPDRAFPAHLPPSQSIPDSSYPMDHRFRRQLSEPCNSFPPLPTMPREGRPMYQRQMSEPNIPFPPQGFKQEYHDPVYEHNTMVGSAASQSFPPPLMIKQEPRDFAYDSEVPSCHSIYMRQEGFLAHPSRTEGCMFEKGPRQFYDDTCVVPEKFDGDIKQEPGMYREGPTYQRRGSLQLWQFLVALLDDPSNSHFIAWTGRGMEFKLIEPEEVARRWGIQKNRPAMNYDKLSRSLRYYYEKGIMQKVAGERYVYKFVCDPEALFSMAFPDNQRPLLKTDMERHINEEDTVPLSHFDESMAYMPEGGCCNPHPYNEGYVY
Outline: as §1

What does the source list for CTCCTG?
binding signal [1]: 1.66 fold enrichment (6-mer frequency, TF over GST control); binding signal [2]: 1.69 fold enrichment (6-mer frequency, TF over GST control); binding signal [3]: 1.74 fold enrichment (6-mer frequency, TF over GST control); binding signal [4]: 1.51 fold enrichment (6-mer frequency, TF over GST control); binding signal [5]: 1.65 fold enrichment (6-mer frequency, TF over GST control); binding signal [6]: 1.33 fold enrichment (6-mer frequency, TF over GST control); binding signal [7]: 1.58 fold enrichment (6-mer frequency, TF over GST control); binding signal [8]: 1.7 fold enrichment (6-mer frequency, TF over GST control); binding signal [9]: 1.73 fold enrichment (6-mer frequency, TF over GST control); binding signal [10]: 1.57 fold enrichment (6-mer frequency, TF over GST control); binding signal [11]: 1.71 fold enrichment (6-mer frequency, TF over GST control); binding signal [12]: 1.52 fold enrichment (6-mer frequency, TF over GST control); binding signal [13]: 1.37 fold enrichment (6-mer frequency, TF over GST control); binding signal [14]: 1.65 fold enrichment (6-mer frequency, TF over GST control); binding signal [15]: 1.35 fold enrichment (6-mer frequency, TF over GST control); binding signal [16]: 1.62 fold enrichment (6-mer frequency, TF over GST control); binding signal [17]: 1.47 fold enrichment (6-mer frequency, TF over GST control); binding signal [18]: 1.46 fold enrichment (6-mer frequency, TF over GST control); binding signal [19]: 1.79 fold enrichment (6-mer frequency, TF over GST control)
